# Source: the supplement of paper PMC3334620
# Over roughly 33,000 sequences, “E-score (-0.5 to 0.5)” has its median near -8e-05; the highest 2% begin near 0.23. The sample as a whole holds a higher share of the highest values than the screen did.
# Target: T1, Nrg2 (UniProt P38082)
# T1 sequence: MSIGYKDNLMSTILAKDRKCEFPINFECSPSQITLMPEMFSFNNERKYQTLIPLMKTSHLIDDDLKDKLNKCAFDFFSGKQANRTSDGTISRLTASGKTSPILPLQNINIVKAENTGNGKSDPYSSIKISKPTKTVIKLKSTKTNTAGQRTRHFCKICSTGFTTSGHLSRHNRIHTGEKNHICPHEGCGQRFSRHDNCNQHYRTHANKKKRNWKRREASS
# Assay: PBM E-score (8-mer binding enrichment) (E-score (-0.5 to 0.5)); higher = stronger / more preferred TF binding
# Conditions: protein concentration: 100 nM; construct: GST-full length
# Method in brief: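 Yeast transcription factors, full-length or as DNA-binding domains, were expressed with a GST tag using PURExpress in vitro transcription/translation. At about 100-200 nM they were applied to universal all-10-mer Agilent arrays, double-stranded by primer extension on fresh or once-stripped slides. Fluorescent anti-GST detected bound protein, and masliner normalised the scans. E-scores for ungapped eight-base words, pooled with reverse complements, came from the Universal PBM Analysis Suite.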
row,Sequence,PBM E-score
1,ACCCTAGA,0.284
2,GCGAGTAA,0.198
3,CATTTCCC,0.201
4,AGGTCCAC,-0.199
5,GCTCCAAA,-0.202
6,AAGTACTC,-0.0318
7,CAAACAAC,0.14
8,TAGAGATA,0.0396
9,ATGAATGC,0.13
10,AAGGGCCA,-0.0108
11,AGGGGTCC,0.316
12,CATGGGAA,0.0176
13,CGGGTCAG,0.023
14,GGAATAAC,0.132
15,CTAAATTA,0.127
16,GACAGCGA,-0.131
17,GACAGCCC,-0.099
18,ATTTCGGG,0.037
19,CGCCGCTC,0.0612
20,CATATCGA,0.118
21,AGGGTCAG,-0.102
22,GCCGCGCC,-0.0901
23,CAATTTCC,0.108
24,CAGTACTC,-0.171
25,ACATAATA,0.295

row,Sequence,PBM E-score
1,ACCGAACC,-0.254
2,ATCGAAGA,0.193
3,TCCTGAAA,-0.0476
4,AGCAGACC,0.135
5,GTAATTGA,0.00642
6,CTCACGCA,0.353
7,TCGTGAGA,-0.0385
8,GCCTGACA,-0.173
9,GTTAACAA,0.254
10,GCATATCA,0.256
11,GCGCACGC,-0.0951
12,GTCTCTCA,-0.0103
13,ATCTTGCG,-0.0421
14,CCAACTAA,0.0905
15,GTCAAACA,-0.117
16,GAAAGGCA,-0.0231
17,CAGGGGCC,0.191
18,CGTCGCCC,-0.282
19,ATTATCGA,-0.00721
20,ATCGCGAG,0.175
21,GGGCGTAC,0.0663
22,AAATCGCG,0.233
23,TCAGGGAA,0.0408
24,AGAATGCT,0.108
25,ATACAATA,0.239

row,Sequence,PBM E-score
1,CTACCACC,-0.166
2,AATATTAA,0.295
3,ATCTCGCC,0.0341
4,ATGGGGTA,0.127
5,ATTTCTCC,0.0443
6,AACACTAC,0.0505
7,AGTAGTAT,0.114
8,CCCTGTCC,0.0104
9,ACACGTCC,-0.254
10,CTTGCAAG,0.181
11,AGGCTGAA,-0.0879
12,TGATAGCA,0.14
13,AAGATCTT,-0.0257
14,AAATCGAC,0.237
15,CTTAACAA,0.107
16,GAAGGAAA,-0.238
17,ACCTGCAG,-0.0488
18,CAACCCTA,0.0574
19,CCTTAGTC,-0.119
20,GCCCCTGA,0.292
21,GGCTAGCC,-0.297
22,CTACAGGC,-0.0785
23,TACAAGCA,0.121
24,AGATTTGG,-0.144
25,AAACCTCC,-0.115

row,Sequence,PBM E-score
1,ACCCCCTA,-0.391
2,ATATATAT,0.107
3,CATCGCGA,0.127
4,CGAACGCA,0.282
5,AGTTTCAC,0.0923
6,TCAATTCA,0.102
7,AATTCAGA,0.0972
8,GTGGCAGA,-0.276
9,AACCCTAT,0.195
10,CTATTTCA,0.164
11,ATCTTGCA,0.256
12,ATTATACC,0.18
13,CTATTCGC,0.0444
14,TGCGCGCA,0.211
15,AATATGGA,0.0669
16,ACAACCAT,0.24
17,ATCTAGAA,-0.0175
18,ATAATCGG,0.246
19,AACCCTGG,0.315
20,GAGCGCGA,0.196
21,CAAATCTA,0.101
22,AAGACCCG,0.0509
23,GGAACAAA,0.263
24,AACCAGGG,0.176
25,AGCCCTAG,-0.16

row,Sequence,PBM E-score
1,GACTCGGA,-0.226
2,AATAAAGA,0.0604
3,GCAATAAC,0.0808
4,GCATAATA,0.201
5,AGGCCCCT,0.0783
6,GCCTGAGC,-0.213
7,GATTAGAA,0.0967
8,ATTGTTTC,0.256
9,ATTGCAAA,0.127
10,AGCCTGTA,-0.126
11,CAAGCGGC,0.0964
12,AACTTATG,-0.0218
13,AAATATTC,0.127
14,ATATTAAG,0.0738
15,ACCCGCCG,0.201
16,CAACTTAG,0.221
17,GCCCTCAC,-0.177
18,CGCAATAC,0.231
19,CTATTTCC,0.255
20,CAAACAGC,0.00877
21,AAGTAATA,-0.00088
22,AAGTGCGG,0.133
23,CGCTTGAG,-0.0135
24,CGGGTCCC,-0.125
25,AGATGGCA,0.0923

row,Sequence,PBM E-score
1,CGCGCGGA,0.227
2,ATGGCCTC,-0.0922
3,CTGTGCTC,0.0672
4,CGCAACTC,0.147
5,CGTTTGAA,0.00719
6,GGGTCTCA,0.0513
7,CACAAGAG,0.14
8,ATGACAAG,0.142
9,GATTAGAC,0.0407
10,CCTTTAAG,-0.0435
11,ATATCTCC,0.251
12,CTACTATC,0.247
13,TATGAGCA,-0.127
14,GTCGTTTA,-0.00227
15,GTGTATTA,0.233
16,CCCTGGAC,0.295
17,CGAACTGC,-0.0594
18,AATGTTGA,-0.019
19,ATGCATCA,0.229
20,CAAGGGTC,0.376
21,GAAATGAA,0.29
22,GCAGGGTA,0.164
23,ATATACAC,0.081
24,TCCGGTAA,-0.0902
25,ACATGGTA,-0.0687

row,Sequence,PBM E-score
1,GGGCGCCC,0.282
2,AACCCGCG,0.267
3,TAACCGAA,-0.0477
4,ACCGTTAC,-0.118
5,CACAATAC,0.173
6,CGCGCGCG,0.302
7,CCCACCCA,0.0597
8,ACGTGGCT,-0.0848
9,AATACAAG,0.296
10,GAACTAGA,0.0203
11,GACAATAC,0.232
12,GAAATATA,0.256
13,TCATTGAA,-0.122
14,GAGGTCCA,-0.0725
15,CTAAACCC,-0.0134
16,ATCCAGGG,0.349
17,AATTCGCA,0.229
18,ACTAATCG,0.278
19,CGACCAAA,0.222
20,ATCCCCAT,0.124
21,CAGAGCGC,-0.213
22,CTTTCGCA,-0.0222
23,GACAAGGA,0.0442
24,GGCGGGCA,-0.0772
25,AATTTCGC,0.244

row,Sequence,PBM E-score
1,AACTCGGT,-0.00163
2,TCCTAAAA,-0.251
3,ATTAGTTA,0.268
4,ACGAAACA,0.0539
5,CCCCTGCA,-0.00126
6,ATTGCACC,0.0876
7,AATCTCGC,0.235
8,AAATTGGC,-0.012
9,AGCAAGGG,0.261
10,ACAACGGG,0.243
11,ACGACCAT,-0.0998
12,CAATATTA,0.154
13,AAACTGCG,-0.0689
14,CCTGAAGG,-0.0247
15,CAATAACA,0.0577
16,AATCAGGG,0.0765
17,CGAGGGCC,-0.0174
18,GCATTAAA,0.136
19,GGATAAAC,0.133
20,AGTCTGAG,-0.319
21,AATTTCCG,0.206
22,AGTATTAA,0.219
23,AAGGAGAC,-0.156
24,AGAACCGC,0.0943
25,CCACCAGA,0.0154

row,Sequence,PBM E-score
1,CGAAATCC,0.199
2,CGTGCCAA,-0.033
3,CATGGGGA,0.135
4,CTCAGGGC,0.157
5,TTAAATAA,0.186
6,AATCGTTC,0.0566
7,GAATACAA,0.107
8,GAACAATA,0.277
9,ACCTCAAC,0.0405
10,ATCTCGCG,0.282
11,ATCCCGCC,0.0743
12,ACTAGTAA,0.036
13,GAGTCTCC,-0.178
14,AAGGGATC,0.135
15,GACAGACC,0.0299
16,CTGGGGTC,0.015
17,CTGCTCGA,0.073
18,AGGGGTCG,0.0876
19,ATCAGTAA,0.0691
